This note sets out measurements from PubChem BioAssay (NCATS).

The structures appear in SMILES notation. Records with an inconclusive call do not appear. Entries that show only a call come without a potency. Activity calls are given as the source filed them. Calls follow the shape of the full dose curve.

The target in this assay is Atrial natriuretic peptide receptor 1 (Homo sapiens) (UniProt P16066). Kind of assay: Natriuretic polypeptide receptor (hNpr1) antagonism - Pilot CMLD screen (AID 1347052).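 Also: HEK293 cells with hNpr1 stimulated by hNppA peptide at 0.1 nM; cGMP level read as GloSensor luciferase luminescence after agonist stimulation; series mostly up to about 9.2 µM.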
Atrial natriuretic peptide receptor 1 (Homo sapiens), sequence (P16066 whole entry, looked up): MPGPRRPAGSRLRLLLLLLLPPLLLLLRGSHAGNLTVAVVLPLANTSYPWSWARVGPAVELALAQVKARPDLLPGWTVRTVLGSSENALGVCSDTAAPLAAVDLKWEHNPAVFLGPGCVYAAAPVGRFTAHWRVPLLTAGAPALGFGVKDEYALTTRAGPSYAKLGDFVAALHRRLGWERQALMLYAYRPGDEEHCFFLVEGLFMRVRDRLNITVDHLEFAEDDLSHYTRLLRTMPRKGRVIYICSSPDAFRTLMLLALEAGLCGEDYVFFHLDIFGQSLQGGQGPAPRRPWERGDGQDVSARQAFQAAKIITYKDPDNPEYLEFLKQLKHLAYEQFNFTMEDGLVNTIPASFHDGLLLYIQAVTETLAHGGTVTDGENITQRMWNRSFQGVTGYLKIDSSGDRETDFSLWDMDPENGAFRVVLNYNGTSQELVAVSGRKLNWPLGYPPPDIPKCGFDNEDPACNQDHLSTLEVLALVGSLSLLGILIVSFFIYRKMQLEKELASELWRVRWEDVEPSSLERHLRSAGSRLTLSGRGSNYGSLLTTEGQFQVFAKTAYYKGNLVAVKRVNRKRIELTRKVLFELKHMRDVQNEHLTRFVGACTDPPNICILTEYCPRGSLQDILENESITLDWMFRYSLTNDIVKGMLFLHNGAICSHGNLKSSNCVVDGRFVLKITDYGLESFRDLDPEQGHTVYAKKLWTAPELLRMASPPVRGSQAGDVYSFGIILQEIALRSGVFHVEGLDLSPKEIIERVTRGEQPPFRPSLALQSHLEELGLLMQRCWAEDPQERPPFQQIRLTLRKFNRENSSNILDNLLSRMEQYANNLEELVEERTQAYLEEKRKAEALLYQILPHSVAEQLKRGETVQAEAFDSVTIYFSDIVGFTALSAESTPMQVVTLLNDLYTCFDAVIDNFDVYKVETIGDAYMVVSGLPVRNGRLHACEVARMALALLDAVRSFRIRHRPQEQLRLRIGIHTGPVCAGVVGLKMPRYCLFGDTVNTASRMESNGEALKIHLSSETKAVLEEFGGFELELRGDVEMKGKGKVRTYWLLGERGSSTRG

As for `FC(F)(F)c1cc(NC(=S)Nc2ccc3cc4ccccc4cc3c2)cc(C(F)(F)F)c1`, the Potency result was “inactive”.
Then `COC(=O)N1C(C=Cc2ccc3c(c2)OCO3)=Cc2ccccc2C1CC(C)=O` (configuration not stated), with “inactive”.
